Entries with a potency or affinity are not part of this list.
How the values were obtained:
Klebsiella pneumoniae = details: Concentration 32 ug.mL-1; ASSAY_TEST Inhibition of Bacterial Growth; detection method Absorption (OD600); MEDIA CAMHB; plate type 384well; NBS; CORNING #3640; time 18 hr
Candida albicans = details: 32 ug/mL
Cryptococcus neoformans = details: Concentration 32 ug.mL-1; ASSAY_TEST Inhibition of Fungal Growth; detection method Resazurin; Absorption (OD600-OD570); plate type 384well; NBS; CORNING #3640

Compound	Inhibition (Klebsiella pneumoniae) [%]	Inhibition (Candida albicans) [%]	Inhibition (Cryptococcus neoformans) [%]
O=C1C[C@@H]2[C@@H](C=NNC(=O)c3ccncc3)[C@@H](C[C@H]2Cl)O1	20.62	2.47	-98.94
O=C(NN=CC[C@@H]1[C@@H](/C=C/[C@@H](O)CCc2ccccc2)[C@H](OC(=O)c2ccccc2)C[C@@H]1O)c1ccncc1	14.41	5.97	-72.55
O=C(NNC(=O)c1ccc([N+](=O)[O-])cc1C(=O)O)c1ccncc1	17.92	3.64	-51.18
O=C(N/N=C/C[C@@H]1[C@@H](/C=N/NC(=O)c2ccncc2)[C@H](O)C[C@@H]1O)c1ccncc1	9.84	0.98	-79.15
COC(=O)C[C@H]1[C@H](/C=N\NC(=O)c2ccncc2)[C@@H](O[Si](C)(C)C(C)(C)C)C[C@@H]1Cl	21.45	1.67	-101.31
O=C(N/N=C1/C[C@@H]2[C@H](C1)[C@H](OC(=O)c1ccccc1)C[C@@H]2OC(=O)c1ccccc1)c1ccncc1	10.86	16.2	-110.81
O=C(NNC(c1ccccc1)(c1ccccc1)c1ccccc1)c1ccncc1	4.48	3.62	-75.72
O=C(NN=CC[C@H]1[C@H](CO)[C@@H](O)C[C@H]1O)c1ccncc1	13.38	0.85	-70.97
O=C(N/N=C/[C@@H]1C[C@H](CO)[C@@H]2CCC[C@@H]21)c1ccncc1	17.88	0.02	-36.93
